Screens (PubChem)
TDP1 cell CPT – DT40-hTDP1 cell growth loss with CPT; chicken DT40 Tdp1-/-;hTDP1 cells + 20 nM CPT, ATP luminescence, 48 h; Potency, µM (doses to about 46.2 µM), without a hit: at the top dose activity change, negative = growth inhibition, actives largely listed as inhibitors; 12% of 420,000 active; AID 686979; further: nearly all actives have a fitted effect of over 55% in size
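Cell growth measured by CellTiter-Glo luminescence after a minimum 48 h, 37 C compound exposure with 20 nM CPT in Tdp1-knockout DT40 cells stably expressing hTDP1, seeded 400/well; qHTS titration format.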
RORgamma inh – inhibitors of mouse ROR gamma transcriptional activity; P51450; Drosophila S2 Gal4-RORgamma UAS-luciferase reporter, 20 h; Potency, µM (top dose mostly 53.6 µM), without a hit: at the top dose activity change, negative = inhibition, actives largely listed as inhibitors; 5.4% of 310,000 active; AID 2551; further: nearly all actives have a fitted effect of over 60% in size
Target sequence (P51450 whole entry, looked up, the tested form may be a part): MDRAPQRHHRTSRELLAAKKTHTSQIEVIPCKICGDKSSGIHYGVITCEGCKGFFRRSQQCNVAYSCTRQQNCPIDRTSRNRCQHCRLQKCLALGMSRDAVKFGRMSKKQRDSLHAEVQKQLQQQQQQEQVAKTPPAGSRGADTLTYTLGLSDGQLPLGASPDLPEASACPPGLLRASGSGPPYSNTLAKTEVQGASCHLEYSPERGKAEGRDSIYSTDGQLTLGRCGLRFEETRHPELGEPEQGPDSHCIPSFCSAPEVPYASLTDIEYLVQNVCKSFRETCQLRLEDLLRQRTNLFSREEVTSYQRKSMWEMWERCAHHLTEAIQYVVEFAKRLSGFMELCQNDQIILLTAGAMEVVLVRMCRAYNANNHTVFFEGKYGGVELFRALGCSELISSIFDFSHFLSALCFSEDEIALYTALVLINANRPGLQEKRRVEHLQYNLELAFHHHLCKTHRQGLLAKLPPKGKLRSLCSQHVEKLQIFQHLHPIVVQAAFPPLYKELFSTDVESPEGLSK
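Luminescence from a UAS-regulated Photinus luciferase reporter in stably transfected Drosophila Schneider cells is measured; decreased signal marks ROR gamma inhibition. Fusion expression is induced by 700 uM copper sulfate for 20 hr.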
VP16 counter – inhibits Gal4-VP16 luciferase reporter, ROR gamma counter-screen; Drosophila S2 Gal4-VP16 UAS-luciferase, luminescence, 20 h; 3.5% of 310,000 active; AID 2546; Potency, µM (top dose mostly 53.6 µM), inactives show at the top dose activity, negative = inhibition, hits mostly inhibitors;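 further: Gal4-VP16 expression switched on by copper sulfate through the metallothionein promoter; nearly all actives have a fitted effect of over 50% in size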
TDP1 block – inhibitors of human tyrosyl-DNA phosphodiesterase TDP1; Q9NUW8; recombinant TDP1, AlphaScreen DNA substrate cleavage; Potency, µM (highest dose often 130 µM), for the others: at the top dose activity change, negative = inhibition, actives largely listed as inhibitors; 0.28% of 350,000 active; AID 485290; further: nearly all actives have a fitted effect of over 40% in size
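E. coli-derived human Tdp1, 1 nM final. Cpd preinc 15 min RT; substrate 15 nM final, 5 min RT; AS bead mix 10 ug/ml final, 10 min RT. Signal loss = tyrosine-FITC cleavage. No-enzyme wells = max signal.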
TDP1 cell noCPT – qHTS for Inhibitors of human tyrosyl-DNA phosphodiesterase 1 (TDP1): qHTS in cells in absence of CPT | Potency, µM (doses to about 46.2 µM), without a hit: at the highest dose activity change, negative = growth inhibition, hits mostly inhibitors | DT40 Tdp1-/- hTDP1 cells, no CPT, ATP luminescence, 48 h | 15% of 420,000 active | AID 686978, 2013; further: nearly all actives have a fitted effect of over 55% in size
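Growth kinetics read by CellTiter-Glo luminescence after ≥48 hr at 37 °C. Cells: DT40 Tdp1-/- stably carrying human TDP1, 400 per well, compound exposure in the absence of CPT (DMSO vehicle).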
* = called active by the depositor; ? = inconclusive; . = not tested or not shown; [ ] = remark or other dose. A selection: hits, their analogues and other compounds. The true share with any hit is near 19%. The call rests on the fitted dose curve; in most records, active means well fitted curve in the direction sought with a large enough effect; inconclusive means small, poorly fitted or top-dose-only effect, or another doubt; inactive means no such curve, though single readings can be large; an effect the other way counts as inactive or inconclusive. On the % scale 0 is the no-effect control and ±100 the full control effect; potency means the concentration at half of the fitted maximal effect.

SMILES | TDP1 cell CPT | RORgamma inh | VP16 counter | TDP1 block | TDP1 cell noCPT
O=C1Cc2c([nH]c3ccc(Br)cc23)-c2ccccc2N1 | ? | -5% | 25µM* | 7%[56.1 µM] | ?
O=C(OCn1nnc2ccccc2c1=O)c1ccc2ncsc2c1 | -10% | 27% | 8% | 0% | -10%
NC(Cc1ccc(Cl)cc1)c1csc(Nc2cc(NCCCO)ncn2)n1 (configuration not stated) | ? | . | . | . | 15µM*
c1ccc(-c2ccc3c(c2)NCCN3)cc1 | ? | -9% | 16% | . | ?
COc1cc(-c2noc(CCC(=O)Nc3cccnc3)n2)cc(OC)c1OC | -6% | 2% | 1% | 4% | -28%
O=C(N/N=C/c1cccc([N+](=O)[O-])c1O)c1cccs1 | 0.73µM* | 1.1µM* | 0.79µM* | 2% | 1µM*
NNC(=S)NCc1ccccc1 | ? | 2.8µM* | 10µM* | 4% | ?
CCN(CC)C(=O)CSc1nnc2ccc3ccccc3n12 | 7% | . | . | 4% | -2%
COc1ccc(NC(=O)C2Cc3c(-c4cccc(F)c4)ccnc3O2)cc1OC (configuration not stated) | 7.3µM* | . | . | . | 4.6µM*
CCOC(CCNC(=O)c1cc2c(=O)[nH]c3ccccc3c2s1)OCC | ? | 5% | -3% | . | ?
O=C(Nc1cccc(N2C(=O)C3CCCCC3C2=O)c1)c1ccccc1 (configuration not stated) | -21% | 3% | 1% | 0% | 0%
COc1ccc(C(=O)NCC(c2ccc(N(C)C)cc2)N2CCOCC2)cc1 (configuration not stated) | 7.3µM* | . | . | 6% | 10µM*
CCN(CC(=O)Nc1ccccc1OC)C(=O)C1CCCC1 | -24% | . | . | 0% | -6%
CC(C)(C)c1cnnn1-c1ccc(NC(=O)c2ccc3c(c2)OCO3)cc1 | ? | ? | -2% | -1% | 21µM*
O=C(Nc1ccncc1)c1cc2ccccc2cc1O | ? | . | . | . | 12µM*
CC(C)C(=O)NC(c1ccccc1)c1cc([N+](=O)[O-])c2cccnc2c1O (configuration not stated) | 18µM* | 6.3µM* | ? | 11% | ?
COc1ccc(NC(=S)NCCc2ccc(Cl)cc2)c(OC)c1 | ? | 4.5µM* | 11µM* | 9% | ?
O=C(N/N=C\c1ccc(-c2ccc([N+](=O)[O-])cc2)o1)C1COc2ccccc2O1 (configuration not stated) | ? | 0% | -27% | 0% | 23µM*
CCOc1ccc(N(CC(=O)NC2CC2)S(=O)(=O)c2ccc(C)cc2)cc1 | -15% | -23% | 6% | 0% | -7%
CCN1CCN(c2ccc(NC(=O)c3cccnc3)cc2Cl)CC1 | -8% | 10% | -5% | 2% | -23%
COc1cc(SC)ccc1C(=O)NCCNC(=O)c1nonc1N | -19% | -13% | 2% | . | -29%
CC(=O)Nc1cccc(-c2cc(NC(C)=O)c3ncc(-c4cccc(C(F)(F)F)c4)n3c2)c1 | 26µM* | . | . | . | 23µM*
O=C(C[n+]1ccccc1Br)c1ccc(Cl)cc1 | ? | . | . | . | 14µM*
O=C(CCNC(=O)N1CC(=O)Nc2ccccc21)NCc1cccc(Cl)c1 | 6% | -14% | -3% | 1% | ?
CCOc1ccc(C(=O)Nc2cccc(NC(=O)c3ccc(C(C)(C)C)cc3)c2)cc1Br | ? | . | . | 1%[2.28 µM] | 5.8µM*
SMILES | TDP1 cell CPT | RORgamma inh | VP16 counter | TDP1 block | TDP1 cell noCPT
Cc1cc(-c2n[nH]c(=S)n2/N=C/C=C/c2ccccc2)n[nH]1 | -24% | -38% | ? | 8% | -9%
CCOC(=O)C1=NNC2C(=O)N(C3CCCCC3)C(=O)C12 (configuration not stated) | -4% | -4% | -1% | 2% | 0%
CC1=C/C(=N\OS(=O)(=O)c2ccccc2)C(C(C)C)=CC1=O | 1.6µM* | 2.8µM* | 0.79µM* | 12% | 2.3µM*
COC(=O)c1sc(S(=O)(=O)Nc2ccc3cn[nH]c3c2)c(C(=O)OC)c1C | 2% | 14% | 1% | 7% | -1%
CCCc1cc(=O)[nH]c(SCC(=O)Nc2nc(-c3ccccc3)cs2)n1 | ? | -5% | -4% | 2% | ?
FC(F)(F)c1ccc(N2CCOCC2)c(Nc2nc3ccccc3n3cnnc23)c1 | ? | ? | -25% | 1% | ?
COc1ccc(OC)c(C2C(C(=O)c3ccc(C)o3)=C(O)C(=O)N2c2cc(C)on2)c1 (configuration not stated) | ? | 15% | 4% | 3% | ?
CC(C)C1Cc2c(sc3c2c(=O)n(Cc2ccccc2)c2nncn32)CO1 (configuration not stated) | ? | -1% | ? | 12% | ?
O=C(c1ccc(Cn2cc(Br)cn2)o1)N1N=C(C(F)F)CC1(O)C(F)F (configuration not stated) | 20µM* | 11µM* | -18% | 6% | ?
Cc1nnc2n1N=CC=C(c1ccccc1)S2 | 8.2µM* | ? | 16% | 6% | 5.2µM*
COc1cc(NC(=O)COc2cccc3c2OC(C)(C)C3)cc(OC)c1OC | 13µM* | . | . | 1% | 8.2µM*
CCOc1ccccc1NC(=O)CN1C(=O)C(=O)c2ccccc21 | 5.8µM* | . | . | 1% | 4.1µM*
COCC(C)NC(=O)NC1(C(F)(F)F)Oc2ccc(Cl)cc2O1 (configuration not stated) | 13µM* | 10µM* | 11µM* | -5% | 13µM*
CCOC(=O)c1c(CS(=O)(=O)c2ccccc2)n(C)c2cc(Br)c(O)c(CN(C)C)c12 | 15µM* | 22% | -19% | -2% | 13µM*
OC[C@H]1O[C@@H](n2cnc3c(NCc4ccco4)ncnc32)[C@H](O)[C@@H]1O | 2.3µM* | -9% | -4% | 7% | 2.1µM*
C[C@@]12C=Cc3occc3C1CC[C@@]13C[C@@H](CCC12)[C@@](O)(CO)C3 (some centres not stated) | . | -35% | -26% | 2% | .
CN(Cc1cccc(F)c1)C(=O)C1CC(=O)N(c2ccc3c(c2)OCCO3)C1 (configuration not stated) | ? | . | . | 1% | -14%
Cc1cc(C)c2nc(NC(=O)c3cccc(S(=O)(=O)N4CCc5ccccc54)c3)sc2c1 | 3% | -7% | -11% | 0% | -21%
O=C(Nc1ccccc1)OC1CC2CC1C1CCCC21 (configuration not stated) | ? | ? | ? | 0% | ?
c1ccc2c(OCCCN3CCCCCC3)cccc2c1 | 29µM* | -28% | 5% | . | 23µM*
COc1ccc(-c2csc(N(C)C(=O)c3ccco3)n2)cc1 | -9% | 14% | 4% | . | -30%
